Screen size: about 330,000 compounds; about 7,300 (2.2%) were called active.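 Rule for the calls: active = inhibition of at least 40%; inactive = the rest.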 The entries come from a sample that favours actives as a whole.
Assay: growth inhibition of tim10-1 ts yeast – luminescence, uHTS, primary screen (AID 463190);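 note: mutant grown at 25 °C; 0% = DMSO wells with yeast and 100% = wells holding no yeast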
Conditions: S. cerevisiae tim10-1 ts strain growth, BacTiter-Glo, 24 h; at 20 µM; active compounds read high

inhibition, inactive:
Cc1cc(C)n(CCNCc2c(C(=O)N3C[C@@H](C)O[C@@H](C)C3)nc3ccc(Cl)cn23)n1 5.77%
CCN(CC)c1ccc(C2C3CCCCC3(O)CCN2CC(=O)Nc2ccccc2)cc1 (configuration not stated) -17.2%
Cc1nc(NC(=O)CCC(=O)O)sc1C(=O)N(C)C 3.6%
Cn1c(SCC(=O)Nc2ccc(N3CCOCC3)cc2)nnc1C(F)(F)F -4.28%
CCOC(=O)Cc1csc(SCC(=O)Nc2ccc(C)cc2F)n1 18.9%
Cc1ccc(OC(=O)CCC(=O)Nc2ccc(Br)cc2)cc1 0.584%
N#Cc1c(-c2ccccc2)nc(SCc2ccc([N+](=O)[O-])cc2)[nH]c1=O 16.7%
CC(=O)Nc1ccc(C(=O)/C=C/c2ccc[nH]2)cc1 -13.3%
Cn1ccs/c1=N\S(=O)(=O)c1ccc(C(C)(C)C)cc1 26.8%
CCOc1ccccc1Nc1nnc(SCC(=O)Nc2cc(C)on2)s1 14.3%
Cc1ccc(OCC(=O)Nn2cnc3ccccc32)cc1 1.81%
CN1CCC(CN)(N2CCN(c3ccccc3)CC2)CC1 16.4%
CCOC(=O)CCCCCC(=O)Nc1ccc2c(c1)CC(=O)N([C@@H](C)CO)C[C@H](C)[C@@H](CN(C)Cc1ccccc1)O2 -5.39%
CCOC(=O)Cc1csc(NC(=O)CSc2nnc(-c3cccnc3)n2Cc2ccco2)n1 13.4%
CCOC(=O)CC(NC(=O)C1c2ccccc2Oc2ccccc21)c1ccc(C)cc1 (configuration not stated) 5.58%
CC1=C(C(N)=O)C(c2ccc(Br)cc2)n2ncnc2N1 (configuration not stated) 10.7%
O=C1CSC2=NCN(c3ccccc3)CN12 -4.56%
COc1ccc(OCC(=O)Nc2ccc(NC(=O)c3ccco3)c(C)c2)cc1 -11.8%
Cc1nc2ccc(C(=O)N/N=C/c3ccc(O)cc3)cc2[nH]1 0.009%
Cc1ccc(OC(=O)c2c(C)nn(-c3ccccc3)c2C)cc1 25.6%
CCc1ccc(C2C(C#N)=C(N)N(N(C)C)C3=C2C(=O)CCC3)s1 (configuration not stated) 16.4%
CCOc1ccc(C(C)C)cc1S(=O)(=O)n1nc(C)cc1C 36.6%
CS(=O)(=O)c1ccc(Cl)c(NC(=O)COC(=O)c2cccc(S(=O)(=O)N3CCCC3)c2)c1 -30.8%
CC(C)NS(=O)(=O)c1ccc(OCC(=O)NC2CCCCCC2)cc1 4.48%
O=C(CN1CCN(C(=S)NC2CCCC2)CC1)Nc1ccc(Oc2ccccc2)cc1 12.6%
COC(=O)c1ccccc1NS(=O)(=O)c1ccc2[nH]c(=O)[nH]c2c1 5.53%
Nc1c(C(=O)O)cnn1-c1ccccc1 2.2%
O=C(CSc1ncn[nH]1)N/N=C/c1ccc(F)cc1 -11.2%
CN(NS(=O)(=O)c1cccs1)c1ncc(C(F)(F)F)cc1Cl 15.9%
CCOc1ccc(-c2cc(C(=O)N/N=C/c3ccc(O)cc3)c3ccccc3n2)cc1 6.2%
CCN(CC)CCN(C(=O)c1cc(Cl)sc1Cl)c1nc2cc3c(cc2s1)OCO3 36.6%
Cc1cccc(NC(=O)c2ccc3ccccc3n2)n1 27.1%
COc1ccc(NC(=O)CN(C)C(=O)CNC(=O)C2CCCCC2)cc1 3.37%
COc1ccc(-c2onc(C)c2-c2ccc3c(c2)OCCO3)c(O)c1 22.7%
Cc1occc(=O)c1OCc1ccc(F)cc1 1.21%
Cc1ccc(/C=N/NC(=O)c2cc3ccccc3cc2O)o1 15.5%
O=C(Cc1c(F)cccc1Cl)Nc1ncc([N+](=O)[O-])s1 32.8%
COc1cccc(CNc2nc3nc4c(c(=O)n3[nH]2)CCC4)c1 -3.51%
CCN(Cc1ccncc1)C(=O)CCc1ccccc1 -0.112%
Cc1ccc(OS(=O)(=O)c2ccc(-c3csc(C)n3)s2)c(C)c1 10.6%
O=C1COc2ccc(C(=O)CSc3ccc(Br)cc3)cc2N1 14%
CN1C(=O)[C@H]2[C@@H](/C=C/c3ccccc3)N3C(=O)CN(Cc4ccc(-c5ccccc5)cc4)C(=O)[C@@]3(C)[C@H]2C1=O 1.58%
Cc1nc(-c2ccccc2)sc1C(=O)/C=C/N(C)C 5.62%
COc1ccc(CNC(=O)C(C)NCc2ccccc2Cl)cc1 (configuration not stated) 21.6%
CCCCn1c(=S)[nH]c2ccccc2c1=O 30.4%
O=C(NC1CCCC1)C(=O)c1c[nH]c2ccccc12 -16.2%
CCOc1cc(/C=N/NC(=O)c2cc(-c3ccccc3)nc3ccccc23)ccc1O 11.6%
Cc1ccc(NC(=O)Cc2nc(COC(=O)C(C)NS(=O)(=O)c3ccc(C)cc3)cs2)cc1 (configuration not stated) 15.7%
CCOC(=O)c1ccc(N=C2SC(C(=O)NC)CC(=O)N2CCc2ccccc2)cc1 (configuration not stated) 8.86%
COc1ccc(NC(=O)C2COc3ccccc3O2)cc1 (configuration not stated) 21.5%

inhibition, active:
O=C(Nc1cccc(Cl)c1)c1cncn1-c1ccc(F)cc1 41.7%
CCn1c(/C=C/c2ccc([N+](=O)[O-])o2)nc2ccccc2c1=O 69.9%
CCOC(=O)Cc1csc(NC(=O)CSc2ccc(Br)cc2)n1 46.9%
Cc1nc2ccccc2cc1OCc1ccc(F)cc1 40.5%
Cc1ccc(/C(N)=N/OC(=O)COc2ccc(Cl)c(C)c2)cc1 41.2%
Cc1ccc(C(=O)COc2cccc(NC(=O)c3ccco3)c2)cc1 40.3%
Cc1cccc(/C(N)=N/OC(=O)c2ccccc2Cl)c1 59.7%
CC1CCCC(C)N1C(=O)CN1CCN(c2nc(-c3ccc(F)cc3)cs2)CC1 (configuration not stated) 56.2%
COc1ccc(/C(C)=N/NC(=O)c2ccc3nc[nH]c3c2)cc1 52.3%
O=c1nc2s/c(=C\c3ccco3)c(=O)n2nc1Cc1ccccc1 63%
O=C(Nc1ccc(Br)cn1)c1ccc([N+](=O)[O-])o1 66.6%
CC1=CC(C)(C)Nc2ccc(OC(=O)CN3C(=O)C4CCCCC4C3=O)cc21 (configuration not stated) 42.7%
